Measurements from PubChem BioAssay AID1159580 (chemical genetic matrix, 2015).
Where “and” joins values, the source holds several entries; their conditions need not be identical. Identical values can stand only once. Screen size: about 5,500 compounds; about 2,000 (36%) were called active. Another 18% or so got no clear call; they are omitted. Cut-off read from the data, not from the text of the source: active = normalized growth mostly below about 0.91 (no sharp cut-off); inconclusive = no clear call, values can overlap the other calls; inactive = mostly above about 0.92. The list shows a part of the results.

Test: chemical genetic growth profiling, strain panel (AID 1159580);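 note: tested at 20 µM; growth read once vehicle control cultures reached saturation at 30 °C; 1 = growth at the plate median or of vehicle wells; lower values mean less growth of the strain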
Details: growth OD
[1] = S. cerevisiae deletion strains, locus YBR229C, strain ROT2, stronger effect = lower value
[2] = S. cerevisiae deletion strains, locus YCL061C, strain MRC1, stronger effect = lower value
[3] = S. cerevisiae deletion strains, locus YDL101C, strain DUN1, stronger effect = lower value
[4] = S. cerevisiae deletion strains, locus YDL134C, strain PPH21, stronger effect = lower value
[5] = S. cerevisiae deletion strains, locus YDR150W, strain NUM1, stronger effect = lower value
[6] = S. cerevisiae deletion strains, locus YEL061C, strain CIN8, stronger effect = lower value
[7] = S. cerevisiae deletion strains, locus YGR078C, strain PAC10, stronger effect = lower value
[8] = S. cerevisiae deletion strains, locus YHR030C, strain SLT2, stronger effect = lower value
[9] = S. cerevisiae deletion strains, locus YHR087W, strain rtc3, stronger effect = lower value
[10] = S. cerevisiae deletion strains, locus YJR043C, strain POL32, stronger effect = lower value
[11] = S. cerevisiae deletion strains, locus YJR075W, strain HOC1, stronger effect = lower value
[12] = S. cerevisiae deletion strains, locus YLR039C, strain RIC1, stronger effect = lower value
[13] = S. cerevisiae deletion strains, locus YLR058C, strain SHM2 (second series), stronger effect = lower value
[14] = S. cerevisiae deletion strains, locus YLR085C, strain ARP6, stronger effect = lower value
[15] = S. cerevisiae deletion strains, locus YLR262C, strain YPT6, stronger effect = lower value
[16] = S. cerevisiae deletion strains, locus YML094W, strain GIM5, stronger effect = lower value
[17] = S. cerevisiae deletion strains, locus YMR219W, strain ESC1, stronger effect = lower value
[18] = S. cerevisiae deletion strains, locus YMR263W, strain SAP30, stronger effect = lower value
[19] = S. cerevisiae deletion strains, locus YMR307W, strain GAS1, stronger effect = lower value
[20] = S. cerevisiae deletion strains, locus YNL153C, strain GIM3, stronger effect = lower value
[21] = S. cerevisiae deletion strains, locus YNL298W, strain CLA4 (second series), stronger effect = lower value
[22] = S. cerevisiae deletion strains, locus YNL322C, strain KRE1, stronger effect = lower value
[23] = S. cerevisiae deletion strains, locus YNR030W, strain Alg12, stronger effect = lower value
[24] = S. cerevisiae deletion strains, locus YPL055C, strain LGE1, stronger effect = lower value
[25] = S. cerevisiae deletion strains, locus YPL241C, strain CIN2, stronger effect = lower value
[26] = S. cerevisiae deletion strains, locus YPR135W, strain CTF4, stronger effect = lower value

Measured: normalized growth

COc1ccc(-c2c(C(=O)O)sc(SC)c2C#N)cc1
inactive: S. cerevisiae deletion strains, locus YAL013W, strain DEP1, stronger effect = lower value 0.996 | [1] 0.998 | [2] 0.989 | [3] 1.01 | [4] 1.01 | [5] 1.07 | [6] 1.01 | [7] 1.01 | S. cerevisiae deletion strains, locus YGR229C, strain SMI1, stronger effect = lower value 1 | [8] 1.01 | [9] 0.997 | [10] 0.981 | [11] 1.01 | S. cerevisiae deletion strains, locus YKL190W, strain CNB1, stronger effect = lower value 1.01 | [12] 1.03 | [13] 0.994 | [14] 1.05 | [15] 1.04 | [16] 1.02 | [17] 1 | [18] 1.04 | [19] 1.06 | [20] 0.992 | [21] 1 | [22] 1 | [23] 1.01 | [24] 1.1 | [25] 1.01 | [26] 0.964

CSc1sc(-c2ccn[nH]2)c(-c2ccccc2)c1C#N
inactive: S. cerevisiae deletion strains, locus YAR019C, strain CDC15, stronger effect = lower value 0.982 | S. cerevisiae deletion strains, locus YBL105C, strain PKC1, stronger effect = lower value 0.981 | S. cerevisiae deletion strains, locus YBR135W, strain CKS1, stronger effect = lower value 0.975 | S. cerevisiae deletion strains, locus YBR136W, strain MEC1, stronger effect = lower value 0.975 | S. cerevisiae deletion strains, locus YBR160W, strain CDC28, stronger effect = lower value 0.992 | [1] 0.941 | [2] 0.981 | S. cerevisiae deletion strains, locus YDL017W, strain CDC7, stronger effect = lower value 0.994 | S. cerevisiae deletion strains, locus YDL028C, strain MPS1, stronger effect = lower value 0.983 | [3] 0.968 and 0.962 | S. cerevisiae deletion strains, locus YDL108W, strain KIN28, stronger effect = lower value 0.977 | S. cerevisiae deletion strains, locus YDL132W, strain cdc53, stronger effect = lower value 0.972 | S. cerevisiae deletion strains, locus YDL214C, strain PRR2, stronger effect = lower value 0.997 | S. cerevisiae deletion strains, locus YDR052C, strain DBF4, stronger effect = lower value 0.989 | S. cerevisiae deletion strains, locus YDR054C, strain cdc34, stronger effect = lower value 0.988 | [5] 0.974 | S. cerevisiae deletion strains, locus YDR226W, strain ADK1, stronger effect = lower value 0.976 | S. cerevisiae deletion strains, locus YDR477W, strain SNF1, stronger effect = lower value 0.984 | S. cerevisiae deletion strains, locus YER123W, strain YCK3, stronger effect = lower value 0.976 | S. cerevisiae deletion strains, locus YER133W, strain GLC7, stronger effect = lower value 0.987 | S. cerevisiae deletion strains, locus YFL009W, strain cdc4, stronger effect = lower value 0.97 | S. cerevisiae deletion strains, locus YFL029C, strain CAK1, stronger effect = lower value 0.975 | S. cerevisiae deletion strains, locus YFR003C, strain YPI1, stronger effect = lower value 0.976 | S. cerevisiae deletion strains, locus YFR019W, strain FAB1, stronger effect = lower value 0.973 | S. cerevisiae deletion strains, locus YFR028C, strain CDC14, stronger effect = lower value 0.974 | S. cerevisiae deletion strains, locus YGR040W, strain KSS1, stronger effect = lower value 0.998 | S. cerevisiae deletion strains, locus YGR052W, strain FMP48, stronger effect = lower value 0.998 | [7] 0.941 | S. cerevisiae deletion strains, locus YGR092W, strain DBF2, stronger effect = lower value 1 | S. cerevisiae deletion strains, locus YHR079C, strain IRE1, stronger effect = lower value 1.09 | S. cerevisiae deletion strains, locus YHR082C, strain KSP1, stronger effect = lower value 1.03 | [9] 0.914 | S. cerevisiae deletion strains, locus YHR205W, strain SCH9, stronger effect = lower value 0.997 | S. cerevisiae deletion strains, locus YIL147C, strain SLN1, stronger effect = lower value 0.979 | S. cerevisiae deletion strains, locus YJL095W, strain BCK1, stronger effect = lower value 0.974 | S. cerevisiae deletion strains, locus YJL128C, strain PBS2, stronger effect = lower value 0.957 | S. cerevisiae deletion strains, locus YJL157C, strain FAR1, stronger effect = lower value 0.986 | S. cerevisiae deletion strains, locus YJR016C, strain ILV3, stronger effect = lower value 0.978 | [10] 0.969 | S. cerevisiae deletion strains, locus YJR066W, strain TOR1 (second series), stronger effect = lower value 0.92 | S. cerevisiae deletion strains, locus YJR066W, strain TOR1, stronger effect = lower value 1.04 | [11] 0.944 | S. cerevisiae deletion strains, locus YKL048C, strain ELM1, stronger effect = lower value 0.984 | S. cerevisiae deletion strains, locus YKL067W, strain YNK1, stronger effect = lower value 0.992 | S. cerevisiae deletion strains, locus YKL101W, strain HSL1, stronger effect = lower value 0.976 | S. cerevisiae deletion strains, locus YKL193C, strain SDS22, stronger effect = lower value 0.983 | S. cerevisiae deletion strains, locus YKL203C, strain TOR2, stronger effect = lower value 1.04 | [12] 0.846 | [13] 0.975 | S. cerevisiae deletion strains, locus YLR133W, strain CKI1, stronger effect = lower value 0.968 | [15] 0.991 | S. cerevisiae deletion strains, locus YLR403W, strain SFP1, stronger effect = lower value 0.982 | S. cerevisiae deletion strains, locus YML070W, strain DAK1, stronger effect = lower value 0.984 | S. cerevisiae deletion strains, locus YMR001C, strain CDC5, stronger effect = lower value 0.993 | S. cerevisiae deletion strains, locus YMR205C, strain PFK2 (second series), stronger effect = lower value 0.97 | [17] 0.955 | [18] 0.939 | S. cerevisiae deletion strains, locus YMR277W, strain FCP1, stronger effect = lower value 0.984 | S. cerevisiae deletion strains, locus YNL006W, strain LST8, stronger effect = lower value 1 | S. cerevisiae deletion strains, locus YNL020C, strain ARK1, stronger effect = lower value 0.996 | [20] 0.979 | S. cerevisiae deletion strains, locus YNL161W, strain CBK1, stronger effect = lower value 0.991 | S. cerevisiae deletion strains, locus YNL183C, strain NPR1, stronger effect = lower value 1 | S. cerevisiae deletion strains, locus YNL207W, strain RIO2, stronger effect = lower value 0.96 | S. cerevisiae deletion strains, locus YNL222W, strain SSU72, stronger effect = lower value 0.977 | S. cerevisiae deletion strains, locus YNL307C, strain MCK1 (second series), stronger effect = lower value 1.01 | [22] 0.965 | S. cerevisiae deletion strains, locus YOL078W, strain AVO1, stronger effect = lower value 0.981 | S. cerevisiae deletion strains, locus YOL136C, strain PFK27, stronger effect = lower value 0.956 | S. cerevisiae deletion strains, locus YOR061W, strain CKA2, stronger effect = lower value 0.986 | S. cerevisiae deletion strains, locus YOR119C, strain RIO1, stronger effect = lower value 1.02 | S. cerevisiae deletion strains, locus YOR231W, strain MKK1, stronger effect = lower value 0.965 | S. cerevisiae deletion strains, locus YOR329C, strain SCD5, stronger effect = lower value 0.995 | S. cerevisiae deletion strains, locus YPL031C, strain PHO85, stronger effect = lower value 0.989 | [24] 0.875 | S. cerevisiae deletion strains, locus YPL153C, strain RAD53, stronger effect = lower value 0.971 | S. cerevisiae deletion strains, locus YPL204W, strain HRR25, stronger effect = lower value 0.958 | S. cerevisiae deletion strains, locus YPL209C, strain IPL1, stronger effect = lower value 0.978 | S. cerevisiae deletion strains, locus YPL256C, strain CLN2, stronger effect = lower value 1.04 | S. cerevisiae deletion strains, locus YPR025C, strain CCL1, stronger effect = lower value 0.989 | S. cerevisiae deletion strains, locus YPR106W, strain ISR1, stronger effect = lower value 0.986 | S. cerevisiae deletion strains, locus YPR111W, strain DBF20, stronger effect = lower value 0.954 | [26] 0.69 | S. cerevisiae deletion strains, strain NNK1, stronger effect = lower value 0.966 | S. cerevisiae deletion strains, strain TSCII, stronger effect = lower value 0.984
0.599 (active) and 1.06 (inactive): [8]
active: [4] 0.732 | [6] 0.827 | [14] 0.437 | S. cerevisiae deletion strains, locus YLR113W, strain HOG1, stronger effect = lower value 0.861 | [16] 0.789 | [19] 0.508 | [21] 0.735 | [23] 0.753 | [25] 0.758 | S. cerevisiae strains, strain wild type, stronger effect = lower value 0.911
